High-throughput results: PubChem, National Center for Advancing Translational Sciences (NCATS)
ELG1 genotox: genotoxicity induction in ELG1-luciferase HEK293T cells; HEK293T ELG1-luciferase reporter, luminescence, 16 h; Potency, µM (doses to about 46 µM), usual class: activators; 330,000 tested, 1.3% active; AID 504466; note: nearly all actives have a fitted effect of over 60% in size
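Genotoxicity was scored as increased ELG1-luciferase reporter signal, measured by ONE-Glo luminescence (30 min, room temperature). Compound or vehicle exposure of the HEK293T reporter cells lasted 16 hr at 37°C.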
SMN2 splice enh: SMN2 splice variant enhancement; HEK293 SMN2-luciferase splicing reporter, luminescence, 30-36 h; Potency, µM (titrated, usually from 46.1 µM), actives largely listed as activators; 210,000 tested, 2.8% active; AID 1458; note: nearly all actives have a fitted effect of over 55% in size
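HEK293 cells carry an SMN2 minigene-luciferase reporter in which exon 7 inclusion puts luciferase in frame. Cells were seeded at 2000 cells/well, attached for 10-12 hours, then exposed to compounds for 30-36 hours at 37C before ONE-Glo luminescence.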
Rab9 promoter act: activates the Rab9 promoter. Huh7 Rab9 promoter-luciferase reporter, luminescence, 24 h. Potency, µM (highest dose often 9.22 µM), hits mostly activators. 320,000 tested, 2.8% active. AID 485297; note: nearly all actives have a fitted effect of over 60% in size
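Steps: seed 1500 Huh7 Rab9-luc cells per well, rest 2 h at 37 °C; add compound in DMSO; incubate 24 h; add luciferase reagent, 10 min ambient; read luminescence.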
FLuc modulator: inhibits or activates purified firefly luciferase, miR-21 counter-screen; P08659; purified FLuc, Km substrates, luminescence inhibition; Potency, µM (doses to about 57.5 µM), usual class: inhibitors; 360,000 tested, 6.9% active; AID 588342; note: nearly all actives have a fitted effect of over 55% in size
Target sequence (P08659 whole entry, looked up): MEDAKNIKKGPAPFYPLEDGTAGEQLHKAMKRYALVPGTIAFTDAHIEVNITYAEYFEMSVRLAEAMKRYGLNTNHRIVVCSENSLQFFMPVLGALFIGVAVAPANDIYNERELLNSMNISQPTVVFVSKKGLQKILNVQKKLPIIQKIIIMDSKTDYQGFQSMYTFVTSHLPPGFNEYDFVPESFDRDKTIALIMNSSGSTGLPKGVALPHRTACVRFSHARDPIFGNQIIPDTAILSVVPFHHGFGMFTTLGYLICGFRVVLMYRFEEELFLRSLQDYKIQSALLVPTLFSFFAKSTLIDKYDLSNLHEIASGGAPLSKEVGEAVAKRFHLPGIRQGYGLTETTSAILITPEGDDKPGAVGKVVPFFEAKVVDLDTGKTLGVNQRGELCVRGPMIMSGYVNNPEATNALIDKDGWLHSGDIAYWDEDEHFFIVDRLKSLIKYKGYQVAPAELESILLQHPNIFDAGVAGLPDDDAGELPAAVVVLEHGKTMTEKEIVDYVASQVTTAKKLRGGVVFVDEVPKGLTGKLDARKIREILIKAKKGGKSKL
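Biochemical qHTS of compounds, final roughly 60 µM downward over six points, against 10 nM purified firefly luciferase using Km concentrations of substrates (10 uM D-luciferin, 10 uM ATP) in Tris acetate pH 7.5 buffer; luminescence output.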
NPC1 prom act: activators of NPC1 promoter | Huh7 NPC1 promoter luciferase reporter, 24 h | Potency, µM (series often up to 9.22 µM), most hits filed as activators | 320,000 tested, 2.4% active; note: nearly all actives have a fitted effect of over 60% in size
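Luminescence read-out of NPC1 promoter-driven luciferase in stably transfected Huh7 cells; compounds delivered in DMSO and left 24 h at 37C, 5% CO2, qHTS titration format.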
A number is an active result; n = inactive; u = inconclusive; x = no result shown; [ ] = remark or other dose. Compounds with a hit are over-represented: about 7.4% of the library has one in this group of screens. Calls come from the whole dose curve; as a rule, active = well fitted curve in the direction sought with a large enough effect; inconclusive = small, poorly fitted or top-dose-only effect, or another doubt; inactive = no such curve, though single readings can be large; an effect the other way counts as inactive or inconclusive.

SMILES	ELG1 genotox	SMN2 splice enh	Rab9 promoter act	FLuc modulator	NPC1 prom act
O=C(CN1CCN(C(=O)c2ccc(-c3nc4ccccc4s3)o2)CC1)Nc1ccc(F)cc1	n	x	n	17µM	n
Cc1ccc(C(=O)Oc2ccc(/C=C3\C(=N)N4N=C(N5CCOCC5)SC4=NC3=O)cc2)cc1	23µM	x	u	u	u
Nc1nc(SCC(=O)Nc2ccccc2)nc2nc3c(cc12)CCCC3	n	u	n	u	n
Cc1cccc(N2CSC3=C(C#N)C(c4ccc(C)o4)CC(=O)N3C2)c1 (centres undefined)	u	n	n	17µM	n
COC(=O)[C@@]1(Cc2ccc(F)cc2)[C@H]2c3cc(C(=O)N4CCCC4)n(Cc4ccc(C)o4)c3C[C@H]2CN1C(=O)c1ccccc1	x	n	x	x	x
Cc1ccc(Nc2nc(N)nc(CSc3nccn3C)n2)cc1	2.9µM	13µM	1.6µM	9.5µM	2.5µM
O=C(O)Cc1c[nH]c2ccc(F)cc12	x	n[9.22 µM]	x	x	x
CCOc1ccc(-n2c(C)cc(/C=C3/C(=N)N4C(=NC3=O)SN=C4S(C)(=O)=O)c2C)cc1	n	n	n	17µM	n
O=C(Nc1ccc(Cl)c(Cl)c1)N1CCCCCC1	u	x	2.51µM	6.01µM	2.82µM
Cc1ccccc1S(=O)(=O)c1c(C)cc(-c2ccccc2)[nH]c1=O	n	n	n	n	n
Cc1nc2ccc(-c3nc4ccccc4o3)cc2[nH]1	u	u	0.45µM	2.4µM	0.71µM
CC(=O)Nc1ccc(-c2cc(N)n(-c3ccccc3)n2)cc1	u	x	3.2µM	9.5µM	2.2µM
O=C(OCC(=O)C12CC3CC(CC(C3)C1)C2)c1ccc(O)cc1O	23µM	x	n	19µM	n
CN=c1scc(-c2ccc(F)cc2)n1/N=C/c1ccc(O)c(O)c1	n	u	n	0.675µM	n
COc1ccccc1CN1CCNC(=O)C1=O	x	x	x	n	x
CCCCC(=O)Nc1cccc(NC(=O)c2cccc(Br)c2)c1	n	n	n	n	n
CC(C)(C)[C@H]1COC(=O)CCCC/C=C\C[C@H](CC(=O)N(CCO)Cc2ccccc2)C(=O)N1	n	x	x	x	x
Cc1cc(C(=O)COC(=O)c2n[nH]c(=O)c3ccccc23)c(C)n1C	u	x	n	1.7µM	n
O=C(NCCCc1ccccc1)c1nn(-c2ccccc2F)nc1CO	x	n	x	n	x
CCCCCc1nnc(NC(=O)c2ccc(N3CCCC3=O)cc2)s1	n	x	n	n	n
COc1ccc(C(=O)n2nnc3ccccc32)cc1OC	n	n	n	u	n
Cc1ccccc1-c1nc(CS(=O)CC(=O)NC(C)CCc2ccccc2)c(C)o1 (centres undefined)	n	x	n	n	n
COC(=O)c1nc(NC(=S)NC(=O)c2cccs2)sc1C	u	x	u	10.7µM	u
O=C(Nc1ccc(C(=O)c2ccc(C(=O)O)c(C(=O)O)c2)cc1)c1ccccc1	n	x	n	11µM	n
COc1cc(/C=C\C(=O)N2CCC=CC2=O)cc(OC)c1OC	x	n	x	x	x
SMILES	ELG1 genotox	SMN2 splice enh	Rab9 promoter act	FLuc modulator	NPC1 prom act
COc1ccccc1Nc1nc(NCCO)c2ccccc2n1	n	n	n	u	n
Cc1nn(-c2cccc(Cl)c2)nc1C(=O)O	n	n	n	u	n
CC1CC1C(=O)OCC(=O)NCc1ccccc1Cl (centres undefined)	n	n	n	n	n
CCOC(=O)N/N=C/c1cccc(Cl)c1Cl	n	u	n	21µM	n
Cn1nc(-c2ccc(OCC(=O)Nc3ccc(Cl)cc3)cc2)c2ccccc2c1=O	x	n	x	n	x
NC(N)=NC(N)=Nc1ccc(S(=O)(=O)O)cc1	x	n[9.22 µM]	x	x	x
O=C1OCC2OC(O)C(O)C(O)C2OC(=O)c2cc(O)c(O)c(O)c2-c2c(O)c(O)c3oc(=O)c4c(c(O)c(O)c5oc(=O)c2c3c54)-c2c1cc(O)c(O)c2O (centres undefined)	n	x	n	27µM	n
c1ccc(SCCc2ccncc2)cc1	n	n[9.22 µM]	n	n	n
O=C(CNC(=O)c1ccc2c(=O)n3c(nc2c1)CCC3)Nc1ccc(F)c(F)c1	n	x	n	n	n
CC1CC(OC(=O)CN2CCCCC2)CC(C)(C)C1 (centres undefined)	n	x	n	n	n
CC(=O)NC(CC(=O)NNC(=O)c1cc2ccccc2cc1O)c1ccccc1 (centres undefined)	n	x	n	n	n
Cc1ccc(F)cc1NC(=O)c1ccc(OCC2CCCO2)cc1 (centres undefined)	n	x	x	x	x
O=C(O)CCSC1=NCCN1	x	n[9.22 µM]	x	x	x
CC(=O)CSc1nnc(-c2ccc3c(c2)OCO3)o1	u	14.1µM	2.82µM	6.75µM	u
COc1ccc(NC(=O)C(=O)NCC(c2cccnc2)N2CCc3ccccc3C2)cc1 (centres undefined)	x	x	x	0.38µM	x
CC(/C=N/NC(=O)c1cc(-c2ccc(C)o2)[nH]n1)=C\c1ccccc1	n	u	n	u	n
Cn1sc(NC(=O)c2cccc(Cl)c2)nc1=O	n	n	n	19µM	u
COc1ccc(-c2noc(-c3cccc(Cl)c3)n2)cc1OC	u	u	n	u	u
COc1ccc(/C=N/Nc2cc(C)nc(-n3nc(C)cc3C)n2)c(OC)c1	u	n	n	16.9µM	n
COc1ccc2o/c(=N/NC(=O)c3cccs3)c(C(N)=O)cc2c1	n	14µM	u	u	u
O=C(COC(=O)CSc1ccc(F)cc1)NC1CCCCCC1	n	x	n	n	n
O=C1NC(=Nc2ccccc2Cl)S/C1=C\c1cc([N+](=O)[O-])ccc1O	n	x	n	u	n
Cc1ccc2oc(Nc3nc(-c4ccccc4)cc(=O)[nH]3)nc2c1	20.6µM	n	u	u	n
COc1ccc(-c2csc(Nc3cc(C)ccn3)n2)cc1OC	n	x	u	11µM	u
Cc1cc(C(=O)N/N=C/c2c[nH]c3ccccc23)cs1	n	u	n	15.1µM	n
SMILES	ELG1 genotox	SMN2 splice enh	Rab9 promoter act	FLuc modulator	NPC1 prom act
Cc1nn(-c2ccccc2)c(C)c1C(=O)Oc1ccccc1	n	x	u	16.9µM	n
C=CCn1c(NC(=O)c2ccccc2)nc2ccccc21	n	x	u	24µM	u
C/C(=N/NC(=O)c1ccc(Br)o1)c1cccc(NC(=O)c2ccc(C)o2)c1	n	n	n	11µM	n
CC(=O)c1cccc(NC(=O)C(=O)Nc2cccc3ccccc23)c1	n	x	2.5µM	u	u
C/C(=N/N=C(\C)c1ccccc1O)c1ccccc1O	u	x	n	u	u
CCOc1cc(S(=O)(=O)NCCCn2ccnc2)ccc1Cl	n	x	n	n	n
COc1ccc(C(=O)N=c2nc3ccccn3s2)cc1	0.366µM	x	0.251µM	0.0953µM	0.126µM
COC1=C(Nc2ccccc2OC)C(=O)c2ccccc2C1=O	n	x	n	u	n
C[C@@H](C(=O)O)c1cccc(C(=O)c2ccccc2)c1	x	n	x	x	x
Cc1ccccc1Nc1c(-c2c[nH]c3ccccc23)nc2cccc(C)n12	x	11µM	x	n	x
CC(=O)c1ccc(NC(=O)COC(=O)c2ccccc2N=Nc2ccc(N(C)C)cc2)cc1	n	u	n	5.36µM	n
